The campaign covered roughly 1,400 compounds. About 350 (25%) were called active. Inconclusive results (about 2%) are left out. The rule behind the calls is not given here. These entries were drawn from the full list. Potency and affinity values are given separately.
assay: C. difficile growth inhibition, confirmation, 4-point retest (AID 1224921); conditions: Clostridioides difficile clinical isolate growth, OD600, 24 h, active compounds read low; at 30 µM unless noted;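 note: plate controls were DMSO wells for no effect and levofloxacin 16 µg/mL wells for full effect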

Max activity, inactive:
CCCN1C[C@@H](C)[C@@H](OC)CN(C)C(=O)c2cc(NC(=O)CC)ccc2OC[C@@H]1C 8.06%, C[C@H](CO)N1C[C@H](C)[C@H](CN(C)C(=O)Nc2cccc(F)c2)Oc2cc(C#CC3(O)CCCC3)ccc2S1(=O)=O 50.2%, Cc1ccc(-c2ccc3c(c2)O[C@H](CN(C)Cc2cccnc2)[C@@H](C)CN([C@@H](C)CO)S3(=O)=O)cc1 36.5%, CO[C@H]1CN(C)C(=O)c2ccc(NC(=O)c3cccc(F)c3)cc2OC[C@H](C)N(C(C)=O)C[C@@H]1C -20.5%, COc1ccc(S(=O)(=O)N(C)C[C@@H]2Oc3ncc(-c4ccc(F)cc4)cc3C(=O)N([C@H](C)CO)C[C@@H]2C)cc1 -7.45%, C[C@H](C(=O)N(C)C[C@H]1OCc2ccccc2-c2ccccc2C(=O)N([C@@H](C)CO)C[C@@H]1C)c1ccccc1 -4.71% [at 0.5 µM], C[C@@H]1CN([C@H](C)CO)C(=O)c2cc(C#CCN(C)C)cnc2O[C@H]1CN(C)Cc1ccccc1F 24.5%, COc1ccc(C#Cc2ccc3c(c2)[C@]2(C(=O)N3)[C@H](C(N)=O)[C@H]3C(=O)O[C@H](c4ccccc4)[C@H](c4ccccc4)N3[C@@H]2c2ccc(O)cc2)cc1 23.8%, NC(=O)[C@H]1[C@@H]2C(=O)O[C@@H](c3ccccc3)[C@@H](c3ccccc3)N2[C@@H](c2ccccc2OCCO)[C@]12C(=O)Nc1ccc(C#CC3(O)CCCCCC3)cc12 16.8% [at 8 µM], CC(=O)N(C)C[C@@H]1Oc2ncc(C#Cc3ccc(F)cc3)cc2C(=O)N([C@H](C)CO)C[C@@H]1C 22.7%, C[C@H]1CN([C@@H](C)CO)C(=O)c2cc(NC(=O)Nc3cccc4ccccc34)ccc2O[C@@H]1CN(C)S(=O)(=O)c1ccccc1 37.2%, CO[C@H]1CN(C)C(=O)c2cc(NS(C)(=O)=O)ccc2OC[C@H](C)N(Cc2ccccn2)C[C@@H]1C 2.2%, CO[C@H](CN(C)Cc1cc(F)ccc1F)[C@@H](C)CN(C(=O)Nc1ccc(F)cc1)[C@@H](C)CO 21.5%, C/C=C/[C@@H](CCn1cc(CCO)nn1)[Si](C)(C)c1ccc(OC)cc1 -14.8% [at 0.5 µM], C[C@H](NC(=O)N(C)C[C@@H]1OCc2ccccc2-c2c(n(C)c3ccccc23)C(=O)N([C@@H](C)CO)C[C@H]1C)c1ccccc1 26.5% [at 8 µM], CN(C)CCCNC(=O)[C@H]1[C@H](CO)[C@H]2Cn3c(ccc(-c4cccc(F)c4)c3=O)[C@@H]1N2C -8.59%, CNC[C@H]1Oc2cc(-c3ccccc3F)ccc2S(=O)(=O)N([C@H](C)CO)C[C@@H]1C 14%, Cc1ccccc1-c1ccc2c(c1)O[C@@H](CN(C)Cc1ccncc1)[C@@H](C)CN([C@@H](C)CO)S2(=O)=O 40.4%, C/C=C/c1cnc2c(c1)C(=O)N([C@@H](C)CO)C[C@@H](C)[C@@H](CN(C)Cc1ccc(F)cc1)O2 19.7%, C[C@H](CO)N1C[C@H](C)[C@H](CN(C)Cc2ccc(C(=O)O)cc2)Oc2ncc(C#CCN(C)C)cc2C1=O -7.61% [at 8 µM], CO[C@@H]1CN(C)C(=O)c2ccc(NC(=O)c3nc4ccccc4s3)cc2OC[C@H](C)N(Cc2cccnc2)C[C@@H]1C -17.1% [at 1.95 µM], CCCN1C[C@H](C)[C@@H](OC)CN(C)C(=O)c2cc(NC(=O)CC)ccc2OC[C@H]1C -10.4% [at 0.5 µM], Cc1ccc(-c2ccc3c(c2)O[C@H](CN(C)Cc2ccncc2)[C@@H](C)CN([C@H](C)CO)S3(=O)=O)cc1 -11.4% [at 8 µM], CO[C@@H]1CN(C)C(=O)c2ccc(NC(=O)C3CC3)cc2OC[C@@H](C)N(Cc2cncnc2)C[C@@H]1C -9.09% [at 1.95 µM], CCCC#Cc1ccc2c(c1)O[C@@H](CN(C)C(=O)c1ccccc1F)[C@@H](C)CN([C@@H](C)CO)S2(=O)=O 23.4%, C[C@@H]1CN([C@@H](C)CO)C(=O)Cc2cc(NC(=O)c3ccncc3)ccc2O[C@H]1CN(C)Cc1ccc(Cl)c(Cl)c1 36.8% [at 8 µM], COc1ccc(CNC(=O)C[C@H]2CC[C@H](NC(=O)c3cccc(F)c3)[C@@H](CO)O2)cc1 -5.36% [at 1.95 µM], C[C@H]1CCCCO[C@H](CN(C)Cc2ccc3c(c2)OCO3)[C@@H](C)CN([C@@H](C)CO)C(=O)c2cc(NC(=O)Nc3ccc(F)cc3)ccc2O1 29.6%, O=C(NCCc1ccccc1)[C@@H]1[C@@H](CO)[C@@H]2Cn3c(cccc3=O)[C@H]1N2C(=O)C1CC1 -6.59%, CCCN1C[C@H](C)[C@@H](OC)CN(C)C(=O)c2ccc(NC(=O)Nc3c(C)noc3C)cc2OC[C@H]1C 6.66%, CO[C@H]1CN(C)C(=O)c2cc(NC(=O)Nc3ccc(Cl)cc3)ccc2OC[C@H](C)N(C(=O)Nc2c(C)noc2C)C[C@@H]1C -13% [at 8 µM], Cc1ccc(-c2ccc3c(c2)O[C@H](CN(C)Cc2cccnc2)[C@@H](C)CN([C@H](C)CO)S3(=O)=O)cc1 31.7%, CO[C@@H]1CN(C)C(=O)c2ccc(NS(=O)(=O)c3ccc(C)cc3)cc2OC[C@@H](C)N(C(=O)NC(C)C)C[C@H]1C 14.4%, CCCN1C[C@H](C)[C@H](OC)CN(C)C(=O)c2cc(NC(=O)CC)ccc2OC[C@@H]1C 7.21% [at 8 µM], O=C(C[C@@H]1C=C[C@@H](NC(=O)Cc2ccccn2)[C@H](CO)O1)NCCCN1CCOCC1 2.76% [at 0.5 µM], CC(C)CC#Cc1ccc2c(c1)O[C@@H](CN(C)Cc1ccncc1)[C@H](C)CN([C@@H](C)CO)S2(=O)=O 29.7%, COc1ccc(-c2ccc([C@@H]3[C@@H](CO)N(C(=O)C4CCCC4)[C@H]3C#N)cc2)cc1 25% [at 7.5 µM]
